IL-1B inflam inh = inhibitors of inflammasome signaling (IL-1 beta secretion) | THP-1 LPS/ATP IL-1B secretion, AlphaLISA, 16 h; active compounds read low | activity change, % at 57.5 µM | 360,000 compounds, 4.7% hits | AID 743279; in the data active means activity change below about -50%; inconclusive means mostly about -30% to -49%
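Secreted IL-1B measured by AlphaLISA bead assay after 16 h compound exposure of THP-1 cells; compounds (final up to 57.5 uM) added 1 h before LPS (250 ng/mL) and ATP (1.25 mM) stimulation; lower signal means less secretion.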
TDP1 cell CPT = growth inhibition of DT40 Tdp1-/-;hTDP1 cells with camptothecin (screen for TDP1 inhibitors); AID 686979; Potency, µM (doses to about 46.2 µM), for inactives: at the top dose activity change, negative = growth inhibition, most hits filed as inhibitors; chicken DT40 Tdp1-/-;hTDP1 cells + 20 nM CPT, ATP luminescence, 48 h; 420,000 compounds, 12% hits; further: potency means the concentration at half of the fitted maximal effect; nearly all actives have a fitted effect of over 55% in size
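Chicken DT40 Tdp1-/- cells stably complemented with human TDP1 were seeded at 400 cells/well in medium containing 20 nM camptothecin, exposed to pin-transferred compounds, and grown at 37 °C for at least 48 hr. Viability was read as ATP luminescence.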
HT1080NT lethal = kills 2HG-producing HT-1080-NT fibrosarcoma cells; HT-1080-NT fibrosarcoma viability, CellTiter-Glo ATP luminescence, 48 h; Potency, µM (series often up to 46.1 µM), for the others: at the top dose activity, negative = less viability, actives largely listed as cytotoxic; 360,000 compounds, 1.6% hits;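 further: NT is the 2HG producing partner of a matched IDH1 knockdown line; potency means the concentration at half of the fitted maximal effect; 0% = DMSO-treated cells and -100% = media-only wells without cells; nearly all actives have a fitted effect of over 55% in size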
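750 cells/well, RPMI + 5% FBS; 2 h settle, compound pin-transfer, 48 h at 37 degrees C. CellTiter-Glo 10 min RT, luminescence. Normalized to DMSO and media-only wells.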
TDP1 cell noCPT = qHTS for Inhibitors of human tyrosyl-DNA phosphodiesterase 1 (TDP1): qHTS in cells in absence of CPT; AID 686978, 2013; 420,000 compounds, 15% hits; Potency, µM (top dose mostly 46.2 µM), without a hit: top-dose activity change, negative = growth inhibition, most hits filed as inhibitors; DT40 Tdp1-/- hTDP1 cells, no CPT, ATP luminescence, 48 h; further: potency means the concentration at half of the fitted maximal effect; nearly all actives have a fitted effect of over 55% in size
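Chicken DT40 Tdp1-/- cells complemented with human TDP1, screened without camptothecin (DMSO vehicle only), 400 cells/well. Compounds pin-transferred, cells incubated at 37 °C for at least 48 hr. Growth read as ATP-dependent luminescence (CellTiter-Glo, 30 min at RT).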
HT1080 IDH1KD tx = toxicity to HT-1080 IDH1 knockdown cells (counter line). 360,000 compounds, 2% hits. AID 686971. Potency, µM (titrated, usually from 46.1 µM), for the others: at the highest dose activity, negative = toxicity, actives largely listed as cytotoxic. HT-1080 IDH1 knockdown viability, ATP luminescence, 48 h;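 further: potency means the concentration at half of the fitted maximal effect; 0% = DMSO wells and -100% = cell-free medium wells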
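Using the IDH1-knockdown HT-1080 line run in the same batch and compound series as the NT line, viability after 48 h at 37 °C was determined by CellTiter-Glo luminescence and expressed as % activity.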
ELG1 repair inh = ELG1-dependent DNA repair inhibition; Potency, µM (titrated, usually from 46.1 µM), inactives show at the highest dose activity change, negative = inhibition, usual class: inhibitors; HEK293T ELG1-luciferase reporter, luminescence, 16 h; DNA damage induced by 5-fluorouridine; AID 504467; 330,000 compounds, 2.3% hits; further: potency means the concentration at half of the fitted maximal effect; nearly all actives have a fitted effect of over 55% in size
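Overnight (16 hr) co-exposure of 2,000 cells/well to 5-fluorouridine and compound at 37 °C preceded detection. Luciferase was quantified via ONE-Glo luminescence; loss of signal denotes inhibition.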
Numbers without * were called inactive; i = inactive; ? = inconclusive; nt = no result given; [ ] = remark or other dose. Sampled rows, rich in hits. Any-hit rate of the full collection: about 19%. Unless noted, the call rests on the fitted dose curve; in most records, active means well fitted curve in the direction sought with a large enough effect; inconclusive means small, poorly fitted or top-dose-only effect, or another doubt; inactive means no such curve, though single readings can be large; an effect the other way counts as inactive or inconclusive. Unless noted, on the % scale 0 is the no-effect control and ±100 the full control effect.

SMILES | IL-1B inflam inh | TDP1 cell CPT | HT1080NT lethal | TDP1 cell noCPT | HT1080 IDH1KD tx | ELG1 repair inh
CCc1nnc(NC(=O)CSc2nc3c([nH]c4ccccc43)c(=O)n2-c2cc(C)cc(C)c2)s1 | nt | ? | nt | 16.4µM* | nt | nt
CC(C)C(c1nnnn1Cc1ccc2c(c1)OCO2)N1CCN(C)CC1 (stereo not given) | 0.2 | -1.4% | 15.7% | -8.6% | 11.7% | -0.1%
Cc1ccc(C(=O)CSc2nn3c(=O)c(C(C)(C)C)nnc3s2)cc1 | -28.0 | ? | 5.6% | 18.4µM* | 6.0% | 5.6%
COc1ccccc1CCC(=O)NNC(=O)c1ccc(Br)cc1 | -15.5 | -26.0% | -17.1% | -7.3% | ? | 0.3%
CCOC(=O)C1CCN(c2nc(C)nc3c2oc2ccccc23)CC1 | 4.2 | 23.1µM* | 2.9% | 23.1µM* | -11.2% | ?
CC1(C(=O)NC2CCCCCC2)CCN1C(=O)Cc1ccc(-c2ccccc2)cc1 (stereo not given) | -8.3 | ? | ? | 14.6µM* | ? | nt
CN(C)/C=N/C(=S)Nc1ccc(Cl)cc1 | -13.3 | -12.5% | 1.1% | ? | -2.4% | ?
Cc1cccc(C(O)c2ncc(-c3ccc(C(F)(F)F)cc3)[nH]2)c1C (stereo not given) | 20.9 | ? | 4.3% | ? | -11.7% | nt
CC1C(=O)N(Cc2cn(CCC3OCCCO3)nn2)CCS(=O)(=O)N1Cc1ccc(-c2cccc(N(C)C)c2)cc1 (stereo not given) | 75.5 | ? | -0.4% | ? | -3.5% | nt
CC(C)(C)[C@H]1C=C(C(=O)N2CCN(Cc3ccc4c(c3)OCO4)CC2)O[C@@H](OCc2ccc(CO)cc2)C1 | -61.3* | 20.6µM* | -17.5% | 18.4µM* | -22.1% | 5.17µM*
O=C(N/N=C\c1ccc(CNS(=O)(=O)c2ccc(Cl)cc2)o1)C(=O)Nc1ccc(Oc2ccccc2)cc1 | 4.0 | 2.91µM* | 1.6% | 6.51µM* | -0.5% | 6.6%
COCCNC(=S)NNC(=O)c1cccs1 | 16.5 | 0.4% | 17.7% | -10.2% | 4.1% | 6.5%
Cc1ccc2cccc(NC(=O)c3ccc(-c4cccc(Cl)c4)o3)c2n1 | nt | 4.4% | nt | -7.6% | nt | nt
COc1ccccc1CNC(=O)c1c(-c2ccccc2Cl)noc1C | 13.6 | ? | -2.9% | ? | 5.3% | -3.5%
O=C(c1csnn1)N1CCC2(CCCN(C(c3ccccc3)c3ccccc3)C2)CC1 | nt | 18.4µM* | nt | ? | nt | nt
COC(=O)c1ccc2c(c1)N(C)S(=O)(=O)c1cnc(SCC(=O)C(C)(C)C)nc1-2 | 103.0 | 12.0% | 12.1% | -2.2% | 6.8% | 16.4µM*
COc1ccc(-c2noc(CSc3nnc(Cc4ccccc4)n3-c3cccc(C)c3)n2)cc1OC | -64.2* | 16.4µM* | ? | 20.6µM* | ? | ?
COc1cc(OC)c(NC(=O)c2nn(C)c3c2COc2ccccc2-3)cc1Cl | nt | 7.1% | nt | 16.0% | nt | nt
Cn1c(NCc2c[nH]c3ccccc23)nc2ccccc21 | -91.9* | ? | 4.4% | ? | 6.1% | ?
CN1C(=O)C2(c3ccccc31)N(C)CC(c1ccccc1)C21SC(=S)N(Cc2ccco2)C1=O (stereo not given) | -0.1 | ? | 6.2% | 9.2µM* | 3.6% | -11.1%
Cn1c(=O)n(C)c2cc([N+](=O)[O-])c(N3CCN(S(=O)(=O)c4ccc5ccccc5c4)CC3)cc21 | ? | 16.4µM* | 0.3% | ? | 7.4%[9.24 µM] | -14.7%
CCOC(=O)N1CCC(NC(=O)c2ccc3c(c2)N=C(CC)c2ccccc2S3)CC1 | -22.3 | ? | ? | ? | ? | ?
COc1ccc(S(=O)(=O)N(C)C[C@H]2Oc3ccc(NC(=O)c4ccncc4)cc3C(=O)N([C@H](C)CO)C[C@@H]2C)cc1 | -20.9 | -21.0% | -3.8% | -18.7% | -0.3% | 4.0%
Cc1ccc(-c2nnc(SCC(=O)NC3CCCC3)nc2-c2ccc(C)cc2)cc1 | nt | 18.4µM* | nt | 13µM* | nt | nt
O=C(Nc1ccc2oc(-c3cccnc3)nc2c1)c1ccc(Br)cc1 | nt | -20.2% | nt | -19.0% | nt | nt
SMILES | IL-1B inflam inh | TDP1 cell CPT | HT1080NT lethal | TDP1 cell noCPT | HT1080 IDH1KD tx | ELG1 repair inh
NNC(=O)c1cccc(COc2ccc(Br)cc2)c1 | i | 20.6µM* | 2.9% | ? | 2.1% | ?
CCN1CCC(N(Cc2ccc3c(c2)OCO3)C(=O)Nc2ccc(Br)c(C)c2)CC1 | nt | ? | nt | 16.4µM* | nt | nt
O=C(NC(=S)Nc1ccccc1N1CCCC1)c1ccco1 | nt | -21.4% | 1.1% | ? | -1.4% | -5.4%
NNC(=S)NC1CC2CC1C1C=CCC21 (stereo not given) | 11.5 | 9.2µM* | 3.9% | ? | 4.3% | 18.1%
O=C(OCCOCCN=C1NS(=O)(=O)c2ccccc21)c1ccc(F)cc1 | 35.8 | 0.7% | -2.3% | -19.0% | 0.5% | 0.0%
COc1cccc(CNC(=O)N2CCC(CN3CCC(C)CC3)CC2)c1 | nt | 9.8% | nt | -9.5% | nt | nt
C[C@H](CO)N1C[C@H](C)[C@@H](CN(C)S(=O)(=O)c2ccccc2)Oc2c(NC(=O)Nc3ccccc3)cccc2C1=O | -7.5 | -17.5% | 7.3% | -21.8% | 4.9% | ?
Oc1ccc[n+](CC(O)c2ccccc2)c1 (stereo not given) | 12.3 | 18.9% | 0.0% | 2.1% | -1.3% | 4.1%
COc1cc(/C=C2/C(=O)ON=C2C)cc(Cl)c1O | 2.9 | 18.4µM* | 23.0% | ? | -13.6% | 14.6%
CC(C)(C)OC(=O)CC[C@@H](C(=O)N1CCN(C(=O)OC(C)(C)C)CC1)n1cc(C(CO)NC(=O)OC(C)(C)C)nn1 (stereo not given in full) | -5.4 | -36.9% | 3.4% | 2.2% | 2.2% | -10.2%
COc1ccc2c(c1)CCC(C)N2C(=O)C(=O)c1c[nH]c2ccccc12 (stereo not given) | 82.7 | 20.6µM* | ? | ? | 3.1% | -11.4%
O=C(c1c(F)c(F)c(F)c(F)c1F)N1CCN(c2cccc(C(F)(F)F)c2)CC1 | -3.8 | ? | ? | 18.4µM* | ? | 0.7%
O=C(CCN1CCN(c2ccccc2F)CC1)c1ccc(Br)cc1 | -1.6 | 2.59µM* | ? | 2.91µM* | ? | 1.5%
COc1c(O)cc2c(c1O)[C@@H]1O[C@H](CO)[C@@H](O)[C@H](O)C1OC2=O (stereo not given in full) | 10.8 | -5.6% | 15.3% | -4.2% | 3.2% | 16.4%
COc1ccc2c(c1)-c1nc(-n3ncc(C(=O)N(C)CCO)c3C3CC3)ncc1CC2 | nt | 3.2%[9.04 µM] | nt | -22.0% | nt | nt
COC(=O)[C@@H]1CCCN1Cc1ccc2c(c1)CN(Cc1cccn1-c1ccccn1)CCO2 | nt | 8.9%[9.04 µM] | nt | -13.1% | nt | nt
O=C(/C=C/c1ccco1)NC(=S)Nc1ccccc1N1CCOCC1 | 5.5 | -24.4% | 4.4% | ? | 3.9% | 13.0%
Fc1ccc2c(c1)C1OCCCC1C(c1ccccc1)N2 (stereo not given) | 5.1 | ? | ? | 18.4µM* | ? | -23.9%

Screening results: PubChem, National Center for Advancing Translational Sciences (NCATS)
